Reference: PubChem BioAssay (NCI)
This is part of a sample that, as a whole, favours compounds with a hit. Of some 83,000 tested, about 20% had one in any assay.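 In brief: 96-well plates, 48 h treatment, single concentration, percent growth endpoint.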 Unmarked numbers belong to inactive results. Active and inactive are the calls of the source. Rule for the calls: active = growth percent below 10; inactive = the rest.

Experiments:
Assay in all cases: NCI-60 one-dose screen, 48 h (100 = growth as untreated, 0 = no growth, -100 = all killed)
[1] = system: NCI-H23 lung; details: 10 µM
[2] = system: NCI-H322M lung; details: 10 µM
[3] = system: HOP-62 NSCLC; details: 10 µM
[4] = system: NCI-H460 lung; details: 10 µM
[5] = system: HOP-92 NSCLC; details: 10 µM
[6] = system: NCI-H522 lung; details: 10 µM
[7] = system: A549/ATCC NSCLC; details: 10 µM
[8] = system: 786-0 renal; details: 10 µM
[9] = system: COLO 205 colon; details: 10 µM
[10] = system: DU-145 prostate; details: 10 µM
[11] = system: K-562 leukemia; details: 10 µM
[12] = system: MALME-3M melanoma; details: 10 µM
[13] = system: MDA-MB-231 breast; details: 10 µM
[14] = system: RXF 393 renal; details: 10 µM
[15] = system: SF-268 CNS; details: 10 µM
[16] = system: SF-295 CNS; details: 10 µM
[17] = system: SF-539 CNS; details: 10 µM
[18] = system: UACC-257 melanoma; details: 10 µM
[19] = system: M14 melanoma; details: 10 µM unless noted

| SMILES | growth [1] | growth [2] | growth [3] | growth [4] | growth [5] | growth [6] | growth [7] | growth [8] | growth [9] | growth [10] | growth [11] | growth [12] | growth [13] | growth [14] | growth [15] | growth [16] | growth [17] | growth [18] | growth [19] |
| --- | --- | --- | --- | --- | --- | --- | --- | --- | --- | --- | --- | --- | --- | --- | --- | --- | --- | --- | --- |
| O=C(O)c1ccccc1.[Ag] | 99.3% | 109% | 108% | 100% | 107% | -25.1% (active) | 54% | 108% | 25.8% | 105% | 90.3% | 119% | 89% | 106% | 97.1% | 99.7% | 106% | 93.6% | 96.4% |
| Cn1ncc2cc3c(Nc4ccc(Cl)cc4)cccc3nc21 | 85.6% | 104% | 89.3% | 89.8% | 77% | 83.8% | – | 89.3% | 96.1% | 90% | 80.2% | 122% | 81.7% | 90.5% | 85.5% | 87.6% | 90.7% | 100% | 104% |
| COc1cc(N)ccc1Nc1c2ccccc2nc2ccccc12 | 91.8% | 83.6% | 83.6% | 4.72% (active) | – | – | – | 69.4% | 12.4% | 39.7% | 1.11% (active) | 95.7% | 56.4% | 95.1% | 10.4% | 91.5% | – | – | 94.1% |
| Cc1cc(Cl)ccc1NC(=O)/C(Cl)=C1/Sc2ccccc2NC1=O | 88.4% | 102% | 91% | 99.4% | 70.5% | 104% | – | 92.9% | – | 121% | 88.7% | 109% | 80.4% | – | 103% | 118% | 94% | 103% | 83.8% |
| Cc1cc(C)c(N2C(=O)CC(Sc3ccccc3N)C2=O)c(C)c1 (centres undefined) | 82.6% | 112% | 70.4% | 95.6% | – | 78.8% | – | 112% | 84.8% | 89.5% | 47.4% | 77.5% | 83.1% | 84.8% | 80.7% | 47.5% | 88% | 60.4% | 60.3% |
| CN(C)CCNc1cccc2sc3ccc(O)cc3c(=O)c12 | 54.6% | 59.1% | 46.2% | 16% | 31.9% | – | 17.3% | 63.3% | 34.9% | 43.6% | 22.7% | 1.1% (active) | 47.2% | 60.2% | 23.5% | -12.9% (active) | 35.9% | – | 53.8% |
| ClCCn1c(CCl)nc2ccc(Cl)cc21 | -17.1% (active) | 99.5% | – | 0.311% (active) | -57.2% (active) | -73.2% (active) | – | -59.9% (active) | – | -59.3% (active) | -23.7% (active) | -64.3% (active) | -61.7% (active) | -73.9% (active) | -69.2% (active) | 25.3% | -43.9% (active) | 70.3% | -83.3% (active) |
| N#CC(=C1C=CC(=NO)C=C1)c1ccccc1 | 35.3% | 66.3% | 6.93% (active) | 1.48% (active) | -7.52% (active) | 39% | – | 6.67% (active) | 30.4% | -66.7% (active) | 11.9% | 59.1% | -4.14% (active) | – | -24% (active) | 19.6% | -58.7% (active) | 65.6% | -36.5% (active) |
